Measured values: article PMC5540273 (PLoS ONE, 2017)

How the values were obtained:
Conditions in all cases: concentration: 1 μM, replicates: in singlicate; n = 1
FYN = tested on: FYN
GAK = tested on: GAK
GCN2(Kin.Dom.2,S808G) = tested on: T1, GCN2(Kin.Dom.2,S808G)
T1 construct: gene EIF2AK4

GRK1 = tested on: GRK1
GRK2 = tested on: T2, GRK2
T2 construct: gene ADRBK1

GRK3 = tested on: T3, GRK3
T3 construct: gene ADRBK2

GRK4 = tested on: GRK4
GRK7 = tested on: GRK7
GSK3A = tested on: GSK3A
GSK3B = tested on: GSK3B
HASPIN = tested on: T4, HASPIN
T4 construct: gene GSG2

HCK = tested on: HCK
HIPK1 = tested on: HIPK1
HIPK2 = tested on: HIPK2
HIPK3 = tested on: HIPK3
HIPK4 = tested on: HIPK4
HPK1 = tested on: HPK1
HUNK = tested on: HUNK
ICK = tested on: ICK
IGF1R = tested on: IGF1R
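Note: KINOMEscan kinase panel screen.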

Structure (SMILES)	%Inh (FYN) [%]	%Inh (GAK) [%]	%Inh (GCN2(Kin.Dom.2,S808G)) [%]	%Inh (GRK1) [%]	%Inh (GRK2) [%]	%Inh (GRK3) [%]	%Inh (GRK4) [%]	%Inh (GRK7) [%]	%Inh (GSK3A) [%]	%Inh (GSK3B) [%]	%Inh (HASPIN) [%]	%Inh (HCK) [%]	%Inh (HIPK1) [%]	%Inh (HIPK2) [%]	%Inh (HIPK3) [%]	%Inh (HIPK4) [%]	%Inh (HPK1) [%]	%Inh (HUNK) [%]	%Inh (ICK) [%]	%Inh (IGF1R) [%]
Cc1cccc(Nc2nc(N[C@H]3CCNC3)ncc2C(N)=O)c1.Cl [GSK2197149]	43	86	25	0	0	0	78	0	0	0	54	82	21	8	30	0	88	0	0	2
Cn1cc(-c2[nH]c3cc(NC(=O)[C@H](N)C4CCCCC4)cc4c3c2C=NNC4=O)cn1	89	99.8	99.3	11	96.9	100	97.1	40	0	2	52	96.9	88	80	80	89	65	0	0	0
Nc1ncnc2c1nc(-c1ccccc1)n2-c1ccccc1 [SKF-97293]	0	1	0	36	0	13	13	43	0	40	38	27	7	16	35	9	21	0	19	12
CC(C)c1nc(-c2cccc(NS(=O)(=O)c3c(F)cccc3F)c2F)c(-c2ccnc(Nc3ccc(N4CCOCC4)nc3)n2)s1 [GSK2008607]	98.2	96.1	100	100	0	0	0	0	53	21	0	99.5	91.1	92.3	94.5	94.7	88	0	77	8
CCCCc1nn2ncccc2c1-c1ccnc(Nc2ccc(N3CCN(C)CC3)cc2)n1 [GW684941]	58	91.7	93	0	0	62	16	0	7	5	25	73	24	0	32	71	61	0	17	16
CN(C)Cc1ccc(-c2ccc3c(Nc4ccc(Oc5ccccn5)cc4)ccnc3c2)o1 [GW567148]	71	82	0	0	0	0	0	10	0	6	26	93.8	0	0	1	0	0	0	0	0
O=C(Nc1ccccc1F)NC1CCN(c2ccnc(Nc3ccc(F)cc3)n2)CC1 [GSK1379800]	8	0	0	0	0	0	0	0	5	12	9	0	0	0	16	0	34	6	3	10
Nc1ncc(-c2ccc3nccc(-c4ccncc4)c3c2)cc1S(=O)(=O)N1CCOCC1 [GSK1627798]	14	6	3	1	0	17	1	0	1	3	50	0	37	15	25	76	49	0	36	35
O=c1[nH]cc(-c2ccc(N3CCOCC3)cc2)c2sc(-c3cn[nH]c3)cc12 [GSK2276055]	31	34	0	14	9	0	0	0	97.7	77	79	0	97.3	97.5	99	47	26	11	31	0
Cc1ccc(S(=O)(=O)Nc2ccc(Nc3nccc(Nc4cccc5[nH]ncc45)n3)cc2)cc1 [GSK581271]	41	44	0	0	0	42	0	0	24	10	0	0	0	0	1	0	23	2	0	10
